Screening data: PubChem, National Center for Advancing Translational Sciences (NCATS)
Only some compounds are listed: those with a hit (about 3.9% of all), similar ones and a draw of the others.
TGFb inhibitor: inhibitors of TGF-b signaling. 1.2% of 410,000 active. AID 588855. Potency, µM (doses to about 46.1 µM), without a hit: at the top dose activity, negative = inhibition, usual class: inhibitors. HepG2 CAGA-GFP TGF-b/SMAD3 reporter, GFP fluorescence, 18 h; TGF-beta stimulated, 500 pg/mL final; further: on the % scale 0 is the no-effect control and ±100 the full control effect; nearly all actives have a fitted effect of over 65% in size
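Per well, imaged GFP fluorescence of HEPG2 CAGA-GFP cells gives the signal; cells get compound, then TGF-beta (500 pg/mL final), 18 h at 37 degrees C; %Activity versus -TGF-beta and +DMSO controls.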
ATXN viability: reduces viability in counter-screen for ATXN expression inhibitors | S2 cells (HEK-293 line with an ATXN2-luciferase reporter) viability, CellTiter-Fluor protease fluorescence, 24 h | AID 651635 | 0.49% of 400,000 active | Potency, µM (highest dose often 56.7 µM), usual class: cytotoxic; further: nearly all actives have a fitted effect of over 40% in size
HT1080 IDH1KD tx: toxicity to HT-1080 IDH1 knockdown cells (counter line) | HT-1080 IDH1 knockdown viability, ATP luminescence, 48 h | Potency, µM (top dose mostly 46.1 µM), for the others: at the top dose activity, negative = toxicity, hits mostly cytotoxic | 2% of 360,000 active | AID 686971;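 further: 0% = DMSO wells and -100% = cell-free medium wells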
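% activity derives from luminescence (CellTiter-Glo), normalised to DMSO and no-cell wells. HT-1080-IDH1KD cells, 750/well, had 48 h compound exposure at 37 °C.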
ATXN2 expr inh: reduces ATXN2 reporter expression in HEK-293 cells; HEK-293 ATXN2-luciferase reporter, luminescence, 24 h; Potency, µM (titrated, usually from 57 µM), inactives show top-dose activity change, negative = inhibition, most hits filed as inhibitors; 0.72% of 360,000 active; AID 1745845; further: on the % scale 0 is the no-effect control and ±100 the full control effect; nearly all actives have a fitted effect of over 55% in size
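qHTS (up to 57 uM final) was run with 24 h compound exposure of reporter cells at 37 °C. Each well was multiplexed: SteadyGlo luminescence measured ATXN2-luciferase expression after a fluorogenic Gly-Phe-AFC viability readout (25 uM final).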
HT1080-NT tox: kills 2HG-producing HT-1080-NT fibrosarcoma cells; Potency, µM (doses to about 46.1 µM), without a hit: at the top dose activity, negative = less viability, most hits filed as cytotoxic; 1.6% of 360,000 active; AID 686970; HT-1080-NT fibrosarcoma viability, CellTiter-Glo ATP luminescence, 48 h;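 further: NT is the 2HG producing partner of a matched IDH1 knockdown line; 0% = DMSO-treated cells and -100% = media-only wells without cells; nearly all actives have a fitted effect of over 55% in size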
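Fibrosarcoma NT cells, 750 per well in 5% FBS RPMI, were exposed to compound for 48 hours. Viability: CellTiter-Glo luminescence.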
HepG2 tox-1: HepG2 cytotoxicity, counter-screen for TGF-b inhibitors; Potency, µM (doses to about 46.1 µM), inactives show at the top dose activity change, negative = cytotoxicity, actives largely listed as cytotoxic; HepG2 CAGA-GFP viability, ATP luminescence, 18 h; 0.76% of 410,000 active
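HepG2 CAGA-GFP cells (1000/well, DMEM with 1% FBS) received compound, then TGF-beta at 500 pg/mL final, and were incubated 18 hours at 37 degrees C. Viability was read by CellTiter-Glo luminescence. Media-only wells were set as complete cell-killing and DMSO as no toxicity.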
TGFb CAGA inh: TGF-b pathway inhibition, cherry-pick retest; Potency, µM (doses to about 46.1 µM), for the others: top-dose activity, negative = inhibition, actives largely listed as inhibitors; 63% of 1,600 active; HepG2 CAGA-GFP TGF-b reporter, GFP fluorescence, 18 h; cells stimulated with TGF-beta, 500 pg/mL; shares compounds with TGFb inhibitor; further: on the % scale 0 is the no-effect control and ±100 the full control effect; nearly all actives have a fitted effect of over 65% in size
HepG2 tox-2: toxic to HepG2 cells in TGF-b counterscreen. shares compounds with TGFb inhibitor. HepG2 CAGA-GFP viability, ATP luminescence, 18 h; cells stimulated with TGF-beta, 500 pg/mL. Potency, µM (titrated, usually from 46.1 µM), inactives show at the highest dose activity, negative = cytotoxicity, hits mostly inhibitors. 27% of 1,600 active. AID 720535; further: on the % scale 0 is the no-effect control and ±100 the full control effect; nearly all actives have a fitted effect of over 70% in size
TGFb CCL64 inh: TGF-b inhibition, CCL64 orthogonal assay; shares compounds with TGFb inhibitor; CCL64 CAGA-GFP reporter, TGF-b stimulated, GFP fluorescence, 18 h; 41% of 1,600 active; Potency, µM (series often up to 46.1 µM), without a hit: at the top dose activity, negative = inhibition, usual class: inhibitors; further: nearly all actives have a fitted effect of over 65% in size
COP TGFb inh: TGF-b inhibition validated with COP promoter; HepG2 COP-GFP TGF-b reporter, GFP fluorescence, 18 h; cells stimulated by added recombinant TGF-beta; shares compounds with TGFb inhibitor; 3% of 1,600 active; AID 720537; Potency, µM (highest dose often 46.1 µM), without a hit: at the top dose activity, negative = inhibition, hits mostly inhibitors; further: nearly all actives have a fitted effect of over 70% in size
Active calls of the source: *; i = inactive; ? = inconclusive; / = not tested or not shown. The call rests on the fitted dose curve; in most records, active means well fitted curve in the direction sought with a large enough effect; inconclusive means small, poorly fitted or top-dose-only effect, or another doubt; inactive means no such curve, though single readings can be large; an effect the other way counts as inactive or inconclusive. Potency means the concentration at half of the fitted maximal effect.

SMILES	TGFb inhibitor	ATXN viability	HT1080 IDH1KD tx	ATXN2 expr inh	HT1080-NT tox	HepG2 tox-1	TGFb CAGA inh	HepG2 tox-2	TGFb CCL64 inh	COP TGFb inh
COc1cc(C2c3cc4c(cc3OC(NCc3ccccc3)C2C)OCO4)cc(OC)c1OC (stereo unspecified)	2.8µM*	?	1.2µM*	-19%	1.6µM*	-105%	7.3µM*	0%	?	-16%
COc1cccc(OC)c1C(=O)Nc1cccc(-c2nc3cc(C)cc(C)c3o2)c1	?	i	/	1%	/	-32%	/	/	/	/
Cn1cnc([N+](=O)[O-])c1Sc1nc(N)nc2c1ncn2C1CC(O)C(CO)O1 (stereo unspecified)	4µM*	?	1.3µM*	-35%	2.3µM*	-39%	4.1µM*	?	19%	82%
Cc1cccc(NC(=O)/C=C/c2ccc([N+](=O)[O-])s2)c1	?	8.9µM*	4.1µM*	8.9µM*	2.9µM*	-63%	?	5.2µM*	2.6µM*	41%
CCn1c(=O)c(C(=O)CN2CCN(S(=O)(=O)c3cc(C)ccc3C)CC2)c(N)n(Cc2ccccc2)c1=O	11µM*	i	-3%	-23%	1%	-14%	12µM*	?	12µM*	66%
COc1cccc(OCCNCc2ccccc2)c1	-9%	i	8%	3%	-2%	-22%	/	/	/	/
COC(=O)c1c(Oc2ccc(C(C)=O)cc2)nnc(-c2ccccc2)c1-c1ccccc1	?	?	/	?	/	-18%	/	/	/	/
CCCCN(C(=O)Cc1ccc(S(=O)(=O)N2CCOCC2)s1)c1c(N)n(CCCC)c(=O)[nH]c1=O	?	i	9%	3%	0%	3%	-12%	1%	15%	6%
CCCC(=O)N1CCN(c2ccc(NC(=O)c3ccc([N+](=O)[O-])o3)cc2Cl)CC1	5.6µM*	i	?	?	16µM*	11µM*	3.7µM*	13µM*	23µM*	?
COCCNC(=O)c1sc2nc3n(c(=O)c2c1C)CCC3	?	/	/	/	/	8%	/	/	/	/
COc1cccc(-c2sc3ccccc3c2-c2ccc(OCCN3CCCCC3)cc2)c1	1%	/	-15%	?	-8%	-41%	/	/	/	/
COc1ccc(C2c3c(n(C)c4ccccc34)C(=O)N2CC(=O)Nc2c(C)cc(C)cc2C)cc1 (stereo unspecified)	?	/	/	/	/	-20%	/	/	/	/
Cc1ccc(-n2nc(C(=O)Nc3cccc(C#N)c3)c3c4ccccc4n(C)c3c2=O)cc1	-8%	i	/	0%	/	9%	/	/	/	/
COc1cccc(NC(=O)Cn2c(=O)n(-c3ccc(C)cc3)c(=O)c3ccccc32)c1	32%	i	/	-13%	/	-16%	/	/	/	/
CCOC(=O)CCC(=O)O[C@H]1[C@H](O[C@@H]2[C@@H](C)[C@H](O[C@H]3C[C@@](C)(OC)[C@@H](O)[C@H](C)O3)[C@@H](C)C(=O)O[C@H](CC)[C@@](C)(O)[C@H](O)[C@@H](C)C(=O)[C@H](C)C[C@@]2(C)O)O[C@H](C)C[C@@H]1N(C)C	7%	i	12%	3%	-23%	3%	/	/	/	/
Cc1cnn(CCC(=O)NNC(=S)NCC(C)C)c1	0%	i	23%	10%	13%	-6%	/	/	/	/
Cc1ccc(-c2nc(S(=O)(=O)c3ccc(F)cc3)c(N3CCN(c4ccccc4)CC3)o2)cc1	3%	i	/	-3%	/	-10%	/	/	/	/
Cc1cc(C)c2c(c1)C(=O)/C(=C/c1ccc(C(=O)O)cc1)CC2	3%	i	-25%	60%	-11%	4%	/	/	/	/
CCCOC(=O)C1=C(C)CS[C@@H]2[C@H](NC(=O)COc3ccccc3)C(=O)N12	-10%	/	/	/	/	-1%	/	/	/	/
O=C(COc1ccccc1Cl)N(Cc1ccco1)Cc1ccco1	-2%	/	/	/	/	-16%	/	/	/	/
CCO[C@@H]1OC(C(=O)NCc2nc3ccccc3[nH]2)=C[C@H](C(C)(C)C)[C@H]1CCCO	1.6µM*	?	3.3µM*	4%	3.3µM*	-5%	?	6%	?	-25%
CN(C)c1ncnc2c1ncn2C1OC(CO)C(O)C1O (stereo unspecified)	0.63µM*	?	13µM*	59%	13µM*	-69%	0.65µM*	5.8µM*	?	5%
CCc1ccc(CCC(=O)Nc2ncc(Cc3ccccc3Cl)s2)o1	2µM*	i	4.6µM*	-10%	6.5µM*	-34%	?	-19%	-28%	-6%
CCCS(=O)(=O)Nc1ccc(Nc2c3ccccc3nc3ccccc23)c(OC)c1	10µM*	12µM*	?	?	-9%	-84%	?	15µM*	13µM*	5%
NC(=O)c1oc2ccccc2c1NC(=O)c1ccc([N+](=O)[O-])o1	7.1µM*	?	2.1µM*	?	1.5µM*	-31%	4.6µM*	23µM*	?	51%
Cc1cc(=O)n2nc(N3CCC(C(=O)Nc4c(C)cccc4C)CC3)sc2n1	?	i	/	0%	/	1%	/	/	/	/
c1ccc(Nc2nc(-c3ccncc3)nc3ccccc23)cc1	8%	i	13%	-25%	-5%	-2%	-26%	-28%	-20%	2%
O=C(Nc1ccccc1)C1Cc2c(-c3ccc(Cl)cc3)ccnc2O1 (stereo unspecified)	-14%	i	-6%	-20%	-17%	0%	/	/	/	/
